Pf Dd2 inh = qHTS Primary assay for Inhibitors of Plasmodium falciparum Dd2 growth in vitro; P. falciparum Dd2 growth, SYBR Green, 72 h; Potency, µM (doses to about 28.9 µM), most hits filed as inhibitors; 120,000 compounds, 4.3% hits; AID 1347417, 2020; active = well fitted inhibition curve with a large enough effect; note: nearly all actives have a fitted effect of over 65% in size
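Infected erythrocytes (Dd2, 0.3% parasitemia, 2.5% hematocrit final) are added to compound in RPMI-1640/Albumax II medium, grown 72 h at 37C in low oxygen, then lysed with saponin/Triton-X containing SYBR Green and read by fluorescence.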
Each line names hits and unclear results; the compound was inactive in the other large screens. Only a selection was taken, and hits are over-represented in it overall.

CCOC(=O)CCNC(=O)N1CCCOCCNC(=O)[C@@H]2CCC[C@@H]21	none
C[C@@H](NC(=O)c1ccc2c(c1)OCO2)c1onc(-c2ccc(Cl)cc2)c1C(=O)O	none
O=C(Cn1cccc1-c1nc(-c2ccccc2)no1)Nc1ccc(Cl)cc1	none
COc1ccccc1Cc1nccc(C2(c3ccccc3Cl)CCNCC2)n1	Pf Dd2 inh 8.9µM
COc1ccc(CNC(=O)c2cc3c(s2)CCN(C(C)=O)C3)cc1	none
CN(Cc1ccccc1CN1CCCC1)c1nccc(-c2ccccn2)n1	Pf Dd2 inh 3.5µM
Cc1ccncc1C(=O)N1CCC(N2CC(OCC3CC3)C23CCCCC3)CC1 (configuration not stated)	none
Cc1oc(-c2cccc(Oc3ccccc3)c2)nc1CN1CC[C@H](N(C)C)C1	none
COCCN=C1Nc2ncccc2NC12CCCN(C(=O)c1cccc(OC)c1)C2 (configuration not stated)	none
Cc1ccc(C)c(N2CCN(Cc3csc(C)c3C)CC2)c1	none
Cc1ccc(-c2ccc(=O)n(C(C)C(=O)Nc3ccccc3Cl)n2)cc1C (configuration not stated)	none
CC(C)CCN1CCC2(COc3ccncc3[S+](=O)([O-])N2)C1 (configuration not stated)	none
CSc1nc(Nc2cccc(C)c2)c(C#N)c(-c2ccccc2)n1	none
O=C(C1CCCC1)N1CCC(CCOc2ccc(F)cc2)C1 (configuration not stated)	none
CNC(=O)c1ccc2c(c1)OCCN(c1cccc(OC(F)(F)F)c1)C2	Pf Dd2 inh 11µM
COc1cccc(C2=CC(c3ccccc3F)n3c(nc4ccccc43)N2)c1 (configuration not stated)	none
COc1ccc(C(=O)N2CCC3(CC2)CNC(=O)c2ccccc2O3)cc1	none
COc1ccc(C(=O)N2CCC3(CC2)NC(=O)N(c2ccccc2)N3)cc1	none
CCn1ncc(C(=O)N2C[C@@H](CO)[C@H](c3nc(C4CC4)no3)C2)c1C	none
Cc1ccc2c(C(=O)N3CCOCC3)cc(NC(=O)C(C)C)cc2n1	none
O=C(Cn1nc2c(cc1=O)CCCCC2)Nc1ccc(Br)cc1	none
CNC(=O)[C@@H]1CN(Cc2cnn(C)c2)C[C@H]1COC	none
Cc1ccc(C)c(OCCn2cc(C(=O)c3ccco3)c3ccccc32)c1	Pf Dd2 inh 1µM
O=c1[nH]nc2n1CCN(Cc1ccncc1)CC2	none
O=C(NCc1ccc(F)cc1)c1nc(-c2cccc(C(F)(F)F)c2)c2cnccn12	Pf Dd2 inh 2.5µM
CN1CCCCCC(O)c2cc(C(=O)NCc3cccc(C(F)(F)F)c3)ccc21 (configuration not stated)	Pf Dd2 inh 10µM
O=C(NCC1Cn2cccc2C(=O)N1Cc1ccccc1)c1ccccc1F (configuration not stated)	none
COc1ccc(N2CC(C(=O)N3CCN(c4ncccn4)CC3)NC2=O)cc1 (configuration not stated)	none
Cc1cccc(-n2ccnc2SCC(=O)Nc2ccc(F)cc2F)c1C	none
N#Cc1cccc(C(=O)N[C@H]2[C@H](O)[C@H](O)C[C@@H]2c2cccnc2)c1	none
Cc1ncsc1CN(Cc1ccccc1)C(=O)c1cn(CCC2CCCCC2)nn1	none
CN(C(=O)CSc1nc2ccc(NC(=O)c3ccccc3F)cc2s1)c1ccccc1	none
COc1ccc(-c2nnc(SCC(=O)N3CCC(C)CC3)o2)cc1	none
O=C(NCc1cccs1)c1ccc(CSc2nc3ccncc3n2Cc2ccccc2F)cc1	Pf Dd2 inh 13µM
CC(C)CC(=O)N1CCCCCNC(=O)[C@@H]2CCCC[C@@H]21	none
O=C(O)C1(Oc2ccc3ncccc3c2)CCN(Cc2ccncc2)CC1	none
COc1ccc(CCNC(=O)c2ccc3c(c2)N(Cc2ccc(Cl)cc2)C(=O)c2ccccc2S3)cc1OC	Pf Dd2 inh 7.94µM
COc1ccc(-c2cc3nc4c(c(=O)n3[nH]2)CN(C(=O)Cc2ccc(NC(C)=O)cc2)CC4)cc1	none
C=CCC1(C(=O)O)CCCN(Cc2cc3c(cc2OC)OCO3)C1 (configuration not stated)	none
Cc1cccc(C)c1NC(=O)CSc1nc2ccccc2c2nc(CCc3c(C)n[nH]c3C)nn12	none
CCCn1c(C)cnc1CC1CCCN(C(=O)CCOC)C1 (configuration not stated)	none
CCC(=O)N(C1CCOCC1)C1CCN(S(=O)(=O)c2cc(F)cc(F)c2)CC1	none
CCS(=O)(=O)N1CCCCCCNC(=O)[C@@H]2C[C@@H](C(=O)N3CCc4ccccc4C3)C[C@@H]21	none
CCOC(=O)c1c(NC(=O)c2cc(Cl)ccc2Cl)sc2c1CCCC2	none
O=C(NCCCn1ccnn1)C1CCCN(C2CCCC2)C1 (configuration not stated)	none
Cc1ccccc1N1Cc2c(NCc3cccc(Cl)c3)ncnc2N(C)CC1=O	none
CCC1(O)CCC12CCN(C(=O)C1CC1)CC2 (configuration not stated)	none
COCCOCC(=O)N1CCOc2ccc(CN3CCc4ccccc4C3)cc2C1	Pf Dd2 inh 11µM
COCCNC(=O)C(NC(=O)C1CCCC1)C1CCN(C(=O)c2ccc(F)cc2)CC1 (configuration not stated)	none
COc1ccc2c(c1)OCC(CNC(=O)CN1CCOCC1)C2 (configuration not stated)	none
Cc1cc2c(n1-c1ccc(C(=O)NCc3ccc(OC(C)C)cc3)cc1)CCCC2	none
COC(=O)c1ccc(NC(=O)c2c(NCc3ccc(C)o3)sc3c2CCCC3)cc1	Pf Dd2 inh 10µM
CCc1cccc2c(C(CC(=O)NCCc3ccc(OC)c(OC)c3)c3cccc(OC)c3)c[nH]c12 (configuration not stated)	none
O=C(CC1CCCC1)N1CCCC(c2nc(C3CCOCC3)no2)C1 (configuration not stated)	none
Cn1nccc1C(=O)NCCc1noc(-c2cccnc2)n1	none
CCOc1ccc(CCNc2ncnc3onc(-c4ccc(Cl)cc4)c23)cc1OCC	none
O=C(Nc1nc2n(n1)C(c1ccccc1)C=C(c1ccccc1)N2)c1ccc(Cl)c([N+](=O)[O-])c1 (configuration not stated)	Pf Dd2 inh 8.91µM
CC1CCC2(CC1)NC(=O)N(CC(=O)NC(C)C)C2=O (configuration not stated)	none
COc1ccc(S(=O)(=O)N2CCc3c(C(=O)NCc4cccc(F)c4)cccc32)cc1	none
COCCNC(=O)[C@@H]1C[C@H](Oc2ccccc2)CN1C(=O)c1ccc(OC)c(F)c1	none
COc1ccc(OCC(=O)NCC(c2ccc(OC)cc2)N2CCOCC2)cc1 (configuration not stated)	none
COCCOc1cc(=O)n2c(c1C(=O)NCc1ccc(F)cc1)CCOCC2	none
CN(Cc1ccccc1C(F)(F)F)Cc1ccccc1C(F)(F)F	none
COc1ccc(C(=O)N2CCC(n3cc(-c4nc(C(C)C)no4)nn3)C2)cc1 (configuration not stated)	none
CC1(C)C(=O)N(Cc2ccccc2)[C@H]2CN(Cc3ccncc3)C[C@H]2[S+]1(=O)[O-]	none
CCN(CC)CCCNC(=O)Cc1csc2nc(-c3ccc(Cl)cc3)cn12	Pf Dd2 inh 8.91µM
COc1ccc(CCNC(=O)c2ccc3c(c2)N(Cc2ccccc2)C(=O)c2ccccc2S3=O)cc1OC (configuration not stated)	none
O=C(c1ccccc1)N1CCCC2(C1)C(=NC1CCCC1)NC(=O)N2c1cc(F)cc(F)c1 (configuration not stated)	none
O=C(CC1C(=O)NCCN1Cc1cccc(Oc2ccccc2)c1)NCc1ccoc1 (configuration not stated)	none

Bioassay records from PubChem BioAssay.
